# Screening data from PubChem.
# DAX1 inh-1 – DAX1 (NR0B1) inhibitors, primary screen, cell-based, HEK293, Gal4-DAX1, luciferase luminescence; Nuclear receptor subfamily 0 group B member 1 (Homo sapiens), P51843; AID 504766, 2011; inhibition, % at 6.75 µM; HEK293 Gal4-DAX1 luciferase reporter; 0.99% of 340,000 active;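 active = inhibition above the mean over all tested compounds plus 3 SD, cut at about 4.2% in these data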;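 also: 0% = DAX1-transfected cells with DMSO and 100% = empty-vector control cells with DMSO; inhibition shows as a rise in luminescence from relieved DAX1 repression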
# hgDAF12 agonist – H. glycines DAF-12 receptor agonists, primary screen, cell-based, luminescence, HEK293, GAL4 fusion, UAS-luciferase | activation, % at 6.8 µM | 1.8% of 370,000 active | HEK293 GAL4-hgDAF12 UAS-luciferase reporter, agonist luminescence; normalized to butyrate control | Nuclear hormone receptor DAF-12 (Heterodera glycines), GAL4 fusion;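 active = activation above a cutoff set at the mean of all screened compounds plus 3 SD, cut at about 10% in these data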;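 also: 0% = DMSO wells and 100% = sodium butyrate wells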
# DAX1 inh-2 – DAX1 (NR0B1) inhibitors on StAR promoter, primary screen, cell-based, luminescence, SF-1 (NR5A1), full-length DAX-1; HEK293T StAR-luciferase reporter, SF-1/DAX-1 repression relief; AID 652010, 2013; inhibition, % at 6.8 µM; 1.1% of 370,000 active;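 active = inhibition above the mean over all tested compounds plus 3 SD, cut at about 3.6% in these data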;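 also: 0% = DAX-1 cells with DMSO and 100% = cells lacking DAX-1 with DMSO; higher inhibition means more luminescence from relief of DAX-1 repression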
# ssDAF12 agonist – S. stercoralis DAF-12 nuclear receptor activators, primary screen, cell-based, luminescence, HEK293, GRIP1 co-expression, lit1-tk-luc; Nuclear hormone receptor DAF-12 (Strongyloides stercoralis); HEK293 ssDAF-12/GRIP1 lit1-tk-luc reporter; % of 3 µM dafachronic acid response; activation, % at 6.8 µM; 1% of 370,000 active; AID 652126, 2013;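 active = activation above the mean over all tested compounds plus 3 SD, cut at about 0.9% in these data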;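 also: 0% = DMSO-only wells and 100% = 3 µM delta7-dafachronic acid wells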
# hcDAF-12 act – H. contortus DAF-12 nuclear receptor activators, primary screen, cell-based, luminescence, HEK293, lit1-tk-luc reporter. HEK293 hcDAF-12 lit1-tk-luc reporter; 0% DMSO, 100% Δ7-dafachronic acid. activation, % at 6.8 µM. 1.4% of 370,000 active. AID 652067, 2013;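 active = activation above the mean of all tested compounds plus 3 SD, cut at about 5.5% in these data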;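 also: 100% = response to 3 µM Δ7-dafachronic acid high control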
# hgDAF12 conf – H. glycines DAF-12 receptor agonists, confirmation, cell-based, luminescence, HEK293, GAL4-LBD fusion. AID 743050, 2013. shares compounds with hgDAF12 agonist. activation, % at 6.8 µM. 80% of 3,300 active. HEK293 GAL4-hgDAF12 luciferase reporter, agonist mode; percent of butyrate response;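 active = mean activation over triplicate wells above the hit cutoff derived from the earlier primary screen, cut at about 11% in these data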;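 also: 0% = DMSO low control and 100% = 2 mM sodium butyrate high control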
# LXRb DAF12 ctr – LXR agonists, Gal4 luciferase reporter, confirmation, counter-screen for hgDAF-12 agonist project, cell-based, luminescence, HEK293, H. glycines campaign; shares compounds with hgDAF12 agonist; 24 h; activation, % at 6.8 µM; 3,300 tested, under 10 active;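 active = mean activation of the triplicate above a set limit carried over from the primary screen, none filed active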
# Target sequence (P55055 whole entry, looked up, the tested form may be a part): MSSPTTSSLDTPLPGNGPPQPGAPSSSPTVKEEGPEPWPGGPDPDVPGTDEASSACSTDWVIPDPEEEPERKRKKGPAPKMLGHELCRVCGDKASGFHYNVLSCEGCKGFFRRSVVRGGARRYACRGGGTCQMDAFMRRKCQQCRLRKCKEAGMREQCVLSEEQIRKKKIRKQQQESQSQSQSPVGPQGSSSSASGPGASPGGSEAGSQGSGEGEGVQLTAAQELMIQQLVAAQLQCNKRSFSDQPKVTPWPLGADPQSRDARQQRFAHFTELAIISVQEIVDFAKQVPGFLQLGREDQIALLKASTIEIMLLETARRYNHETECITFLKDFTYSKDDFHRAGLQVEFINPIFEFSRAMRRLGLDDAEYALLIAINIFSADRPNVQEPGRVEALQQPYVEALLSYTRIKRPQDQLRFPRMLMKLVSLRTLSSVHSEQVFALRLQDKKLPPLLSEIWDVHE
# Numbers without * were called inactive; . = not tested or not shown. Sampled rows, rich in hits. Any-hit rate of the full collection: about 4.1%.
SMILES,DAX1 inh-1,hgDAF12 agonist,DAX1 inh-2,ssDAF12 agonist,hcDAF-12 act,hgDAF12 conf,LXRb DAF12 ctr
Cc1ccc2nc(-c3ccc(NC(=O)CSc4nnc(-c5cccc(Cl)c5)n4Cc4ccco4)cc3)sc2c1,.,20.5*,1.5,0.2,6.3*,16.5*,0.7
CCc1nc2c(OCCc3cccc(OC)c3)cccn2c1N(C)C(=O)c1cccs1,.,-0.7,-1.4,-1.1,-1.6,.,.
O=S1(=O)c2ccc(N3CCCC3)cc2Oc2ccccc2CN1Cc1cn(Cc2cccc(C(F)(F)F)c2)nn1,.,-1.9,-0.2,-1.9,-2.3,.,.
COc1ccc(-n2ncc3c(N4CCC(C(N)=O)CC4)ncnc32)cc1,3.0,14.1*,3.0,-0.1,4.6,14.7*,0.6
CC(=O)c1cccc(NC(=O)c2ccc3ccccc3c2)c1,2.2,19.2*,3.2,0.8,3.9,17.0*,0.8
O=C(NCCc1ccccc1)Nc1ccc2c(c1)OCO2,2.0,16.3*,3.5,0.7,3.1,16.6*,0.6
COc1ccccc1OCCCC(=O)Nc1nccs1,2.8,14.3*,4.5*,0.4,2.2,10.8*,0.4
CC(COc1ccc(C#N)cc1)CN1CCC(C(O)(c2ccccc2)c2ccccc2)CC1 (stereo not drawn),.,0.3,0.3,-0.8,0.4,.,.
O=C(COc1cccc2cccnc12)Nc1nccs1,1.6,13.6*,1.4,0.6,4.0,10.5*,0.6
Cc1ccc(S(=O)(=O)N2CCN(CC(=O)NCC3(N4CCOCC4)CCCCC3)CC2)cc1,-1.2,0.1,1.1,-1.0,1.5,.,.
CCc1c(C)nc(SCC(N)=O)c(C#N)c1C,-0.5,1.0,-0.1,-1.0,-1.7,.,.
O=C1c2ccccc2CCc2ccccc21,0.1,1.3,-0.2,-0.9,-0.7,.,.
O=[N+]([O-])c1ccc(NCCCN2CCC(C(O)(c3ccccc3)c3ccccc3)CC2)cc1,.,1.2,0.3,-0.2,-0.8,.,.
Nc1ccccc1C(=O)NN=Cc1cccc([N+](=O)[O-])c1,.,24.7*,4.3*,0.5,2.7,15.3*,0.6
CC(C)CCN1C(=O)COc2ccccc2C1c1nnnn1-c1ccc2c(c1)OCCO2 (stereo not drawn),.,1.5,-0.2,-1.0,-2.0,.,.
Cc1ccc2nc(NC(=O)C3CC3C)sc2c1 (stereo not drawn),0.8,14.2*,0.6,0.3,4.6,11.9*,0.6
O=C(NNC(=O)c1ccccn1)c1ccc(OC(F)F)cc1,1.1,4.0,0.5,-0.7,2.2,.,.
CCCCc1cc(=O)oc2cc(C)cc(OCC(=O)Nc3ccccn3)c12,1.1,15.2*,1.4,0.2,3.5,7.0,0.3
COC(=O)[C@H](CC(C)C)N(Cc1cn(Cc2ccc(C)cc2)nn1)S(=O)(=O)c1ccccc1Br,.,-5.8,-1.4,-1.3,-3.8,.,.
O=C(Nc1ccc(Br)cn1)c1ccc2ccccc2c1,1.7,14.4*,1.9,1.6*,4.5,19.3*,0.8
COc1cc(C(=O)NC(=S)Nc2ccc3ccccc3c2)cc(OC)c1OC,0.5,0.2,1.6,-0.4,0.9,.,.
Cc1nc(NC(=O)/C=C/c2ccco2)sc1C,3.3,13.4*,1.8,-0.8,1.3,18.6*,0.7
N/C(=N\OC(=O)c1ccc2c(c1)OCO2)c1cccnc1,1.0,13.7*,1.9,1.1*,4.5,11.4*,0.4
Nc1ccc(N=Nc2ccccc2)c(N)n1,0.7,16.0*,4.1*,-0.6,3.2,12.7*,0.5
CN1CCSc2ccc(C(=O)NCc3ccccc3)cc21,-0.9,4.5,0.3,-1.1,-0.7,.,.
SMILES,DAX1 inh-1,hgDAF12 agonist,DAX1 inh-2,ssDAF12 agonist,hcDAF-12 act,hgDAF12 conf,LXRb DAF12 ctr
COc1cc(C)ccc1OCc1cc(C(=O)N(Cc2nccn2C)C(C)C)no1,0.9,17.9*,3.7*,-0.2,4.6,12.6*,0.6
CSCCCNc1nc(C)nc2c1nnn2Cc1ccccc1,.,-0.2,-0.6,-1.7,-0.5,.,.
O=[N+]([O-])c1cccc2nc3ccccc3c(NCCCn3ccnc3[N+](=O)[O-])c12,1.7,-3.3,-2.9,-0.9,0.7,.,.
Cn1c(C(=O)Nc2ccc3c(c2)OCO3)cc2c(=O)n(C)c3ccccc3c21,0.3,-0.6,-1.0,-0.8,-2.9,.,.
O=C(Nc1ccc(Br)cc1)c1ccccc1Br,4.9*,13.3*,1.4,0.2,2.9,16.2*,0.6
CCCC/C=C1/[C@@H](c2ccc(Cl)cc2)N(Cc2ccc3c(c2)OCO3)C2=N[C@@H](c3ccccc3)CC(=O)N21,.,0.3,-0.5,-1.3,-2.1,.,.
Cc1ccc(NC(=O)c2noc3c2CCC3)cc1C,4.1,18.8*,4.2*,0.8,5.5,19.1*,0.9
COC(=O)[C@]12C[C@H](CC(=O)NCc3cccs3)C(=O)N(Cc3ccco3)C1=C[C@H](C1CCCC1)O[C@@H]2C,.,3.6,0.4,-1.1,-2.6,.,.
COc1ccc(C(=O)OCCCN(C)C2CN(Cc3cn(Cc4ccccc4Cl)nn3)S(=O)(=O)C2)cc1OC (stereo not drawn),.,-3.2,-2.1,-1.5,-2.1,.,.
Cc1c(C(=O)Nc2ccc(Cl)cc2)c2ccccn2c1C(=O)c1ccc(F)cc1,-0.2,0.0,1.0,-0.7,0.9,.,.
O=C(Nc1ccc(F)cc1)OCc1cn(Cc2c(F)cccc2F)nn1,.,2.2,-1.3,-1.1,0.3,.,.
COC(=O)C1C(=O)c2c([nH]c(C(=O)OC3CCCCC3)c2C)CC1C (stereo not drawn),5.3*,14.9*,2.5,0.2,1.2,11.9*,0.5
CCc1ccc(-c2cn3c(n2)SCC3)cc1,1.5,16.4*,4.0*,0.5,1.8,14.4*,0.7
CC(C)c1ccc(OCc2cccc(C(=O)N/N=C/c3cccnc3)c2)cc1,-5.7,21.1*,3.9*,0.8,3.6,18.3*,0.9
O=C(N/N=C\c1ccccn1)c1ccccc1O,0.7,14.7*,-0.3,-0.5,-0.1,3.1,0.2
Fc1ccc2nc(-c3ccccc3)ccc2c1,.,7.1,2.2,-0.3,0.9,.,.
